Vif-A3G inh – qHTS for Inhibitors of Vif-A3G Interactions: qHTS | DNA dC->dU-editing enzyme APOBEC-3G (Homo sapiens), Q9HC16 | HeLa A3G-eYFP + Vif (tagged APOBEC3G with the HIV-1 protein that degrades it), YFP fluorescence, overnight | Potency, µM (series often up to 46.1 µM), hits mostly inhibitors | actives 0.076% (n = 410,000) | AID 602310, 2012; note: nearly all actives have a fitted effect of over 60% in size
Target sequence (Q9HC16 whole entry, looked up): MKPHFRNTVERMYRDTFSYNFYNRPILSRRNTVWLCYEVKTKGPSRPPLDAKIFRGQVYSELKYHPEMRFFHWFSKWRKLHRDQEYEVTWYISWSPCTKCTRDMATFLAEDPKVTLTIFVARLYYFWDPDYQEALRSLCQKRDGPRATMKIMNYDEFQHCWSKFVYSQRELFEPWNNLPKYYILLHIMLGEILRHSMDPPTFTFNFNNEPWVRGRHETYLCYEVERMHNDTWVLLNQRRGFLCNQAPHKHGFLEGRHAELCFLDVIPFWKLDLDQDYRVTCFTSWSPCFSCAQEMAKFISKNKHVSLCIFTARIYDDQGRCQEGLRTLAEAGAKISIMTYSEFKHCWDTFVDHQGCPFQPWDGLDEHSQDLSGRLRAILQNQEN
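HeLa cells stably expressing Vif and C-terminally eYFP-tagged A3G, seeded overnight at 37 deg C, then exposed to compound by pintool overnight at 37 deg C. Rise in yellow fluorescence (Ex 488/Em 500-530, Acumen) marks blocked Vif-driven A3G degradation.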
Giardia killer – Small Molecules that selectively kill Giardia lamblia: qHTS. activity change, % at 7.66 µM, hits read low. actives 0.15% (n = 340,000). Giardia lamblia trophozoite viability; in the data active = activity change below about -80%; inconclusive = between about -30% and that limit;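 note: parasites exposed to compound for two days anaerobically before the ATP read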
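Media and compound were dispensed first, then trophozoites at 100 cells/well; plates sat 48 hrs at 37 deg C without oxygen before ATP luminescence reagent was added and read after 15-30 min at room temperature.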
IL1B secr inh – qHTS for Inhibitors of Inflammasome Signaling: IL-1-beta AlphaLISA Primary Screen. THP-1 LPS/ATP IL-1B secretion, AlphaLISA, 16 h; stronger effect = lower value. actives 4.7% (n = 360,000). activity change, % at 57.5 µM; in the data active = activity change below about -50%; inconclusive = mostly about -30% to -49%
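Secreted IL-1B measured by AlphaLISA bead assay after 16 h compound exposure of THP-1 cells; compounds (final up to 57.5 uM) added 1 h before LPS (250 ng/mL) and ATP (1.25 mM) stimulation; lower signal means less secretion.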
MCF10A rereplic – A quantitative high throughput screen for small molecules that induce DNA re-replication in MCF 10a normal breast cells; MCF 10A DNA re-replication, Hoechst nuclear intensity, 48 h; Potency, µM (series often up to 46.1 µM), usual class: activators; actives 2.9% (n = 350,000); note: nearly all actives have a fitted effect of over 50% in size
SW480 rerep – A quantitative high throughput screen for small molecules that induce DNA re-replication in SW480 colon adenocarcinoma cells | Potency, µM (titrated, usually from 46.1 µM), hits mostly activators | AID 624297, 2012 | actives 1.8% (n = 340,000) | SW480 DNA re-replication, Hoechst DNA content imaging, 48 h; note: nearly all actives have a fitted effect of over 55% in size
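SW480 cells exposed to compounds for 48 hr at 37 C, 5% CO2, then Hoechst-stained 40 min. Nuclear DNA content imaged by fluorescence scanning (405 nm excitation, 500-530 nm emission); re-replication scored as increased high-intensity nuclei.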
Vif-A3F inh – qHTS for Inhibitors of Vif-A3F Interactions: qHTS; actives 0.2% (n = 390,000); Potency, µM (titrated, usually from 46.1 µM); HeLa A3F-eYFP + Vif (tagged APOBEC3F with the HIV-1 protein that degrades it), YFP fluorescence increase; note: nearly all actives have a fitted effect of over 65% in size
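Fluorescence increase (Ex 488/Em 500-530) after overnight compound treatment at 37 deg C flags inhibition of Vif-driven A3F-eYFP loss in stable HeLa A3F-eYFP/Vif cells seeded overnight beforehand.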
Numbers stand for hits; . = inactive; ? = inconclusive; / = no result shown. The list is not random: actives were taken first. Their share in the collection is about 6.9%. Unless noted, calls come from the whole dose curve; as a rule, active = well fitted curve in the direction sought with a large enough effect; inconclusive = small, poorly fitted or top-dose-only effect, or another doubt; inactive = no such curve, though single readings can be large; an effect the other way counts as inactive or inconclusive.

SMILES	Vif-A3G inh	Giardia killer	IL1B secr inh	MCF10A rereplic	SW480 rerep	Vif-A3F inh
COc1cccc(C=NNC(=O)c2ccncc2)c1O	.	.	.	?	?	.
CCn1c2ccccc2c2cc(NC(=O)CSc3nnc(-c4ccccc4)o3)ccc21	.	.	?	?	0.651µM	.
Cc1ccc(S(=O)(=O)c2cnc(-c3ccccc3)[nH]c2=O)cc1	/	.	/	/	/	/
COc1ccc(CCNS(=O)(=O)c2ccc(F)c(C(=O)Nc3ccc(Cl)cc3)c2)cc1OC	.	/	/	/	/	.
Nc1ncnc2c(C3OC(CO)C(O)C3O)scc12 (stereo not given)	.	.	-116	?	?	.
COc1ccc(C(=O)c2oc3ccccc3c2N)cc1	.	.	.	18.4µM	18.4µM	.
O=C(Nc1ccccc1Cl)C1CCN(c2nc3ccccc3nc2C(F)(F)F)CC1	.	/	/	/	/	.
CN=C1SC(CC(=O)Nc2ccc(F)cc2F)C(=O)N1/N=C/c1ccc(OC(F)F)c(OC)c1 (stereo not given)	.	.	.	4.61µM	.	?
Cc1ccc(C(=O)Nc2ccccc2[N+](=O)[O-])cc1S(=O)(=O)N1CCOCC1	.	.	-64	?	?	.
N#CC1=C(N)C2=CCCC[C@H]2[C@H](c2ccccc2)C1(C#N)C#N	.	.	-56	?	.	.
COc1ccccc1N1CCN(C(=O)C2CCN(S(=O)(=O)c3cccs3)CC2)CC1	.	/	/	/	/	.
CCOc1ccccc1NC(=O)CSc1nncc2ccccc12	.	.	-84	?	.	.
CCOc1ccc(N2C(=O)CC(NCCc3c[nH]c4ccccc34)C2=O)cc1 (stereo not given)	.	.	.	.	2.9µM	.
COc1ccc(Br)cc1CNC(=O)CCCn1c(=O)c2cccn2c2ccccc21	.	/	/	/	/	.
COC(=O)c1[nH]c2ccccc2c1NC(=O)CN1CCN(C/C=C/c2ccccc2)CC1	.	.	-76	.	.	.
O=C(Nc1cccc(S(=O)(=O)N2CCCCC2)c1)c1ccc(S(=O)(=O)C(F)F)cc1	.	.	-81.5	.	.	.
CCN(CC)c1ccc(NC(=O)C(Cc2ccccc2)NS(=O)(=O)c2ccc(Br)s2)c(C)c1 (stereo not given)	.	/	/	/	/	.
Cc1cc(Nc2ccc3c(c2)OCCO3)c2cc(Cl)ccc2n1	.	.	-116	.	.	.
Cc1cc(C)n(-c2nc(-c3ccc(Cl)c(Cl)c3)cs2)n1	.	.	.	7.08µM	.	.
CC1(C)CCCN(C(=O)N2c3ccccc3Sc3ccccc32)C1	.	.	.	12.6µM	.	.
Cc1nn(C)c2c1c(C(F)(F)F)cc(=O)n2CC(=O)N1CCCCC1	.	/	/	/	/	.
Cc1cccn2c(=O)c3cc(C(=O)NC(C)C)n(C)c3nc12	.	/	/	/	/	.
COc1cc([C@H]2c3[nH]c4ccccc4c3C[C@H]3C(=O)N4[C@@H](c5cc(OC)c(OC)c(OC)c5)c5[nH]c6ccccc6c5C[C@H]4C(=O)N23)cc(OC)c1OC	?	.	.	?	?	?
Cc1cccc(N2CCN(C(=O)c3c(-c4ccccc4)noc3C)CC2)c1C	?	.	.	3.7µM	?	.
COc1cc(C2Nc3cccc4cccc(c34)N2)cc(OC)c1O	.	.	-90	.	.	.
O=C(CSc1ncnc2sc(-c3ccccc3)cc12)NC1CCS(=O)(=O)C1 (stereo not given)	.	.	-66	.	.	.
CCOc1cc(CNCc2cc(OC)cc(OC)c2)ccc1OC	.	.	-58.2	.	.	.
